Some test systems named below: DU-145 prostate; K-562 leukemia; MDA-MB-231 breast; RXF 393 renal; SF-268 CNS; SF-295 CNS; SF-539 CNS; UACC-257 melanoma; M14 melanoma; HCT-15 colon; HT29 colon; SNB-75 CNS; SNB-19 CNS; U251 CNS; PC-3 prostate; SK-MEL-5 melanoma; UACC-62 melanoma; LOX IMVI melanoma; SK-MEL-28 melanoma.
Common to all, as to assay: NCI-60 one-dose screen, 48 h (100 = growth as untreated, 0 = no growth, -100 = all killed)
Common to all, as to details: 10 µM

About 83,000 compounds went through this panel and 20% of them were active in at least one assay; those are over-represented in the sample as a whole.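 Results are percent growth after 48 hours of single-concentration exposure. 100 means growth as in untreated cells, lower positive values show inhibition; negative values down to -100 show cell death.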 A number with no mark means an inactive call. The source made the active and inactive calls. The calls were made as follows: active = growth percent below 10; inactive = the rest.

For the compound `COc1cc(N=C2C(=O)N(Cc3ccccc3)c3ccccc32)cc(OC)c1OC`, the growth is 104% with DU-145 prostate; 97.4% in the test on K-562 leukemia; 105% in the test on MDA-MB-231 breast; -23% (active) with RXF 393 renal; 97.4% in the test with SF-268 CNS; 94.3% with SF-295 CNS. Further, the growth in the test with SF-539 CNS was 93%; in the test on UACC-257 melanoma it was 96.6%; in the test with M14 melanoma it was 98.2%; with HCT-15 colon it was 95.3%; in the test on HT29 colon it was 103%; in the test with SNB-75 CNS, 82.6%. Also, the growth in the test on SNB-19 CNS is 95.1%; in the test with U251 CNS, 94.2%; in the test with PC-3 prostate, 97.8%; with SK-MEL-5 melanoma, 94.2%; in the test on UACC-62 melanoma it was 90.8%; with LOX IMVI melanoma, 86.9%. For the same compound, the growth in the test with SK-MEL-28 melanoma was 113%.

With `COc1cc(/C=C/C(=O)c2cc(-c3ccc(C(F)(F)F)cc3)ccc2O)cc(OC)c1OC`, the growth was 81% with DU-145 prostate; 41% in the test on K-562 leukemia; 61.3% with MDA-MB-231 breast; 61% in the test on RXF 393 renal; 76.2% in the test with SF-268 CNS; 78.1% in the test with SF-295 CNS. The growth was 92.3% in the test on SF-539 CNS; 82.5% with UACC-257 melanoma; 81.8% in the test on M14 melanoma; 60% in the test on HCT-15 colon; 60.5% in the test on HT29 colon; 78.6% in the test with SNB-75 CNS. The growth with SNB-19 CNS was 75.4%; in the test with U251 CNS it was 69%; in the test on PC-3 prostate it was 44.4%; in the test with SK-MEL-5 melanoma, 47.2%; in the test on UACC-62 melanoma, 53.5%; in the test on LOX IMVI melanoma, 19.2%. In addition, the growth in the test with SK-MEL-28 melanoma is 92.2%.

Consider `CC(=O)Oc1ccc(C2=Cc3ccc(OC(C)=O)cc3OC2C)cc1` (stereo not given), for which the growth with DU-145 prostate was 62.8%; in the test on K-562 leukemia it was 28.4%; in the test with MDA-MB-231 breast, 67.9%; in the test with RXF 393 renal, 68.9%; in the test on SF-268 CNS it was 57.9%; with SF-295 CNS, 69.9%. Besides, the growth in the test with SF-539 CNS was 28%; with UACC-257 melanoma it was 81.3%; with M14 melanoma, 49.8%; in the test on HCT-15 colon, 48.4%; with HT29 colon, 93.7%; in the test on SNB-75 CNS it was 49%. The growth in the test with SNB-19 CNS is 85.2%; in the test with U251 CNS, 43.3%; in the test with PC-3 prostate, 66.3%; in the test on SK-MEL-5 melanoma, 50.2%; in the test with UACC-62 melanoma it was 45%; in the test on LOX IMVI melanoma, 44.4%. In addition, the growth in the test with SK-MEL-28 melanoma was 62.1%.

Take `O=[N+]([O-])c1ccc(S(=O)(=O)OCCCCOS(=O)(=O)c2ccc([N+](=O)[O-])cc2)cc1`: the growth in the test on DU-145 prostate is 107%; in the test on K-562 leukemia, 94.7%; with MDA-MB-231 breast it was 106%; in the test on RXF 393 renal, 112%; in the test on SF-268 CNS it was 106%; in the test with SF-295 CNS it was 105%. Further, the growth with SF-539 CNS is 104%; with UACC-257 melanoma it was 108%; in the test on M14 melanoma, 104%; in the test with HCT-15 colon it was 114%; in the test with HT29 colon, 107%; in the test on SNB-75 CNS, 92%. In addition, the growth in the test with SNB-19 CNS is 112%; with U251 CNS, 104%; in the test with PC-3 prostate, 98.4%; in the test with SK-MEL-5 melanoma it was 100%; in the test with UACC-62 melanoma, 99.8%; in the test with LOX IMVI melanoma, 94.6%. In addition, in the test with SK-MEL-28 melanoma, the growth was 99.1%.

Regarding `CCCCCCCCCCCCCC[n+]1ccc(C)cc1`, the growth in the test on DU-145 prostate was 5.11% (active); in the test on K-562 leukemia, 9.19% (active); with MDA-MB-231 breast, -40.2% (active); in the test on RXF 393 renal, -19.6% (active); with SF-268 CNS, -32.4% (active); in the test with SF-295 CNS, -67.1% (active). Further, the growth was -33.5% (active) in the test with SF-539 CNS; -21.6% (active) in the test with UACC-257 melanoma; -72.7% (active) with M14 melanoma; 47% in the test on HCT-15 colon; -9.48% (active) in the test with HT29 colon; -23.9% (active) in the test on SNB-75 CNS. The growth in the test with SNB-19 CNS was -50.2% (active); in the test with U251 CNS it was -78.5% (active); in the test with PC-3 prostate it was -37% (active); in the test with SK-MEL-5 melanoma, -96.3% (active); in the test with UACC-62 melanoma, -71.5% (active); in the test on LOX IMVI melanoma, -94.4% (active). In addition, the growth with SK-MEL-28 melanoma is -20.4% (active).

(Values after PubChem BioAssay (NCI).)
